In the supplement of paper PMC3334620:
The full ranking holds about 33,000 sequences; the median of “E-score (-0.5 to 0.5)” is about -0.053, and the highest 2% start at about 0.37. The sample as a whole holds a higher share of the highest values than the screen did.

Target: Hap1 (UniProt P0CE41)
Assay: PBM E-score (8-mer binding enrichment) (E-score (-0.5 to 0.5)); higher = stronger / more preferred TF binding
Conditions: protein concentration: 200 nM; construct: GST-DNA-binding domain
Protocol: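 Universal 'all 10-mer' protein binding microarrays (Agilent AMADID 015681) probed with GST-tagged S. cerevisiae TFs (full-length or DBD) made by in vitro transcription/translation (PURExpress), about 100-200 nM. Bound TF was detected with fluorescent anti-GST. Each ungapped 8-mer (which stands for itself and its reverse complement) is scored by the PBM enrichment score (E-score), a modified Wilcoxon-Mann-Whitney statistic from -0.5 to +0.5, computed with the Universal PBM Analysis Suite. Scale: above 0.35 generally sequence-specific binding.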

Chain of UniProt P0CE41 (P0CE41 whole entry): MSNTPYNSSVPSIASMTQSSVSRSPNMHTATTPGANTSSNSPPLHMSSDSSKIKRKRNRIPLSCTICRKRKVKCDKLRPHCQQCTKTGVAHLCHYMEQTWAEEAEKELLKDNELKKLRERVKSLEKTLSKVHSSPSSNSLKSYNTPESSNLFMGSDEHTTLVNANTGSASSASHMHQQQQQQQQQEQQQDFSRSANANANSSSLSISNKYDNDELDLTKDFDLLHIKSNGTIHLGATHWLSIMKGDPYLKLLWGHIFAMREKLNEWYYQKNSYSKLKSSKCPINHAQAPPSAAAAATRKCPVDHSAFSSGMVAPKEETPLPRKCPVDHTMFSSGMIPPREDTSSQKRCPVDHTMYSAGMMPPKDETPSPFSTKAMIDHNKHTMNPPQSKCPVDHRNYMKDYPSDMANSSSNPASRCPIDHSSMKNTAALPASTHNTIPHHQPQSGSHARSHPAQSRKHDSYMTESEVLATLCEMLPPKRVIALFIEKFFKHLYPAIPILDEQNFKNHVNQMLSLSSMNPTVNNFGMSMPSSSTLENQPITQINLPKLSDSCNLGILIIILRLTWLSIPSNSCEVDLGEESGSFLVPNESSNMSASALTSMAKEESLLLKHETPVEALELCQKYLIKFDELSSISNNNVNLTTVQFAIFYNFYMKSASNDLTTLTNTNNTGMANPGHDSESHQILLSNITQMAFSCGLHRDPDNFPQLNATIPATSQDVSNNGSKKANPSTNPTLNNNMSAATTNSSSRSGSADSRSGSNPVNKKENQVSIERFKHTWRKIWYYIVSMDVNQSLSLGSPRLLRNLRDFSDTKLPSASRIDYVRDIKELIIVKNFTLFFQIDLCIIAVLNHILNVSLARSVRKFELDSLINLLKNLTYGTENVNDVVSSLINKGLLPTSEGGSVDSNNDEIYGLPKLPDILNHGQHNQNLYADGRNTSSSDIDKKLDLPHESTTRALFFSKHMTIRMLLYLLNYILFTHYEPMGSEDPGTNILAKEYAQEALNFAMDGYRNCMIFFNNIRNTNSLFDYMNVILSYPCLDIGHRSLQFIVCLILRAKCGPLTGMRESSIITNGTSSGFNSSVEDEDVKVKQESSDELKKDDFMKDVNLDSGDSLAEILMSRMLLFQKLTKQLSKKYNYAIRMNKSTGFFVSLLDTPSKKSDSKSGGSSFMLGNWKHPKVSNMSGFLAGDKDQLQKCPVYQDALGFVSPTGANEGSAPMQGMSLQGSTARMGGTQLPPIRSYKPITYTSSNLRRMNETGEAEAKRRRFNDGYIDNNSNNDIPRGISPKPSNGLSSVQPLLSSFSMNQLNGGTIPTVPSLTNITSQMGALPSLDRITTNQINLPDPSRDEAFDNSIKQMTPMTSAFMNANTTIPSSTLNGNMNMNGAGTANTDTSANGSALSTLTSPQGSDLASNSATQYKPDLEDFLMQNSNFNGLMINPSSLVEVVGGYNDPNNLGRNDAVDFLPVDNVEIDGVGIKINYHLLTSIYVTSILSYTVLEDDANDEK

Sequence	PBM E-score
CGGAACTA	0.436
AAATCCGA	0.457
CGCCGGCG	0.422
CCGATCCG	0.438
ATCGGATA	0.404
ATTCTGGC	-0.0263
CCGCGGAG	0.352
GATTTTGC	-0.0335
CAAATCCG	0.344
ACATTCCC	0.0549
AACACCCT	-0.0622
TCTCCCAA	-0.0542
ATACGGAT	0.204
CTCACCTA	-0.159
CCGTCGGA	0.335
CAGTAAAC	0.00777
TGTCCGAA	0.412
ACCCGATC	0.244
CGCCGGAG	0.399
CCGATTCC	0.405
AGTAGCAG	-0.173
CATCCGAA	0.368
GTCGACAC	-0.156
GCGGAGAC	0.348
TGGGACCA	-0.19

Sequence	PBM E-score
CGGCTATA	0.383
GCGGATAA	0.294
CGCGAGCG	0.104
AACTCCGG	0.481
CGGAGTTA	0.494
AGCATATG	-0.278
CACTCCGG	0.302
ATATCCGG	0.452
AGAATTAC	0.0991
ACCGTGAA	0.126
ATACCGGC	0.398
CAACAGCG	-0.0733
AGCGTAGA	-0.0389
ACATTTAA	-0.0555
AAGTCGGG	0.153
ATAACGGG	0.228
CACACCGG	0.288
GGCTCTAC	0.0591
CCATCCGG	0.254
ACCGGAAA	0.417
AAAGCCGG	0.439
ATAACGCA	0.0362
CCCAGGCG	-0.125
CCGCCGCC	0.193
GTAGCCAC	-0.194

Sequence	PBM E-score
CGTTGCAC	0.065
TCCGCCCA	0.209
AAGGACAG	-0.182
ACGATTTC	0.0291
CCCCGGCC	0.348
GCCGGTAA	0.422
AAGTTATT	0.0401
CCTCGGCC	0.346
ATACTCCC	0.115
CTTCGACA	-0.309
CCCGGGAG	0.299
ATCTAAAA	-0.105
AAACGCCA	0.0524
GGTCCGCA	0.3
ACCTCGTA	-0.0139
ATACTTCC	0.162
CCACCTGC	-0.121
AATCCGAG	0.338
GCCCGGCC	0.329
ATCCGGAA	0.396
CGGATTAG	0.305
CCGCCCCG	0.347
ACTCGGAG	0.305
AACCCGAC	0.32
AGGACGTA	0.00968

Sequence	PBM E-score
TCTGCGAA	-0.214
CTACCGCA	0.108
CGTCCGTC	0.234
ATGTCCCC	0.0493
AAGTTTAT	0.145
AAAAGCCC	0.138
AGATACAC	-0.0669
ATCTCGGC	0.379
CATCGGAG	0.292
ATCCGGTG	0.411
CCGGTGGA	0.39
AGCCGGAT	0.418
CGCTTTGA	0.0268
CTACCATA	-0.191
AGACTGAG	-0.208
CTGGACAA	-0.215
AGATCGGG	0.153
TTGCAAAA	-0.00902
CCCCGGGC	0.36
AAGTCGAG	-0.359
TCCGAGAA	0.381
GATCCGAA	0.379
AGGGCCTA	0.0252
CGGACCTA	0.425
GACGATAC	0.0839

Sequence	PBM E-score
GATCCGTA	0.225
CCGGACAG	0.382
AAGCCGAC	0.298
CCACTCCC	0.119
ACGTCCGA	0.386
ATTCCGTA	0.259
ACCTCGGG	0.26
ACCCGGCC	0.305
AGGACGAA	0.128
CCGGAAAA	0.432
TCGGAACA	0.349
CACAATGC	-0.0342
AATAGATG	-0.118
ATTTCGGG	0.29
ACGAGCCG	0.0797
GCGAAAAC	-0.0632
ACCCAACG	-0.0503
GGCCGGTA	0.344
CTGATATC	0.26
CTACGCCC	0.0263
AGTTTCCG	0.39
CTGCTGGA	-0.231
TCGGCCAA	0.256
AGTTTGTC	-0.117
CGGCTCTC	0.0925

Sequence	PBM E-score
AGAGTTAC	-0.312
GGGCACAA	-0.0367
CGAGGCAC	0.0885
ACTCTTGG	-0.22
GGGATCTA	0.134
CCGCTGCA	-0.0239
TATCCTGA	-0.0806
ACATCTCT	-0.0976
CAACGGGC	0.153
CTGCCGGA	0.286
ACCGCCGG	0.365
ACCGGTAA	0.406
GAAGCATC	-0.0716
CCTTGAGA	-0.0628
CCAACTGA	-0.324
CAACGCCG	0.264
GCCGGGGA	0.392
AACCGGAG	0.425
GAGCCGCA	-0.0121
CATCCTCA	-0.154
CGCGGCAG	0.1
CTTCCGGC	0.275
AGGGCTTA	-0.203
AGGGCCGG	0.326
ACCCGGAC	0.372

Sequence	PBM E-score
TCGCCCGA	0.362
CATCCCGA	0.176
AAAACCGC	0.109
CGCGCCGA	0.317
CCCCGGAC	0.397
CTCCGGGC	0.341
ATCCGGTC	0.329
CGCGATAA	0.115
ACCGTCCG	0.381
CGCGGAGC	0.274
ATCCGAGA	0.346
GGGAGTTA	0.247
CCCGCCGA	0.323
CCCCTGTA	-0.154
AGCTTTTG	-0.167
GAATCCGC	0.179
AGATTATA	-0.0616
ACCACACT	-0.0326
GGTGATAC	0.14
CACCTGTA	-0.173
AGTTAGGC	-0.113
ATCCGAGG	0.39
TATCTCAA	-0.0851
ATACGTCA	0.0245
CACGTCGA	-0.183
